Measurements as given in the supplement of paper PMC11732987, “Enantioselective OTUD7B fragment discovery through chemoproteomics screening and high-throughput optimisation” (Communications Chemistry, 2025).

Key:
Assay in all cases: log2 ratio of Biotin-Ahx-Ub-VS probe labelling (fragment/DMSO); higher = less target engagement (more negative = stronger competition), active = hit call of the paper (q ≤ 0.05, log2 ratio ≤ -1)
Conditions in all cases: compound concentration: 200 uM; treatment time: 3 h
[1] = biological target: USP34 (UniProt Q70CQ2)
How it was run: (§1)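 The table lists average log2 ratios of fragment over vehicle, from an unpaired t-test on global-median-normalised Spectronaut label-free quantities. Proteins with ≥2 unique peptides were used. Samples were HEK293T lysate (495 µg) treated in triplicate with fragment at 200 µM or vehicle for 3 h, then with Biotin-Ahx-Ub-VS (0.5 µM final) for 1 h, with labelled DUBs NeutrAvidin-enriched and run by diaPASEF LC-MS/MS.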

[2] = biological target: T1, USP36 (UniProt Q9P275)
T1 sequence (whole entry): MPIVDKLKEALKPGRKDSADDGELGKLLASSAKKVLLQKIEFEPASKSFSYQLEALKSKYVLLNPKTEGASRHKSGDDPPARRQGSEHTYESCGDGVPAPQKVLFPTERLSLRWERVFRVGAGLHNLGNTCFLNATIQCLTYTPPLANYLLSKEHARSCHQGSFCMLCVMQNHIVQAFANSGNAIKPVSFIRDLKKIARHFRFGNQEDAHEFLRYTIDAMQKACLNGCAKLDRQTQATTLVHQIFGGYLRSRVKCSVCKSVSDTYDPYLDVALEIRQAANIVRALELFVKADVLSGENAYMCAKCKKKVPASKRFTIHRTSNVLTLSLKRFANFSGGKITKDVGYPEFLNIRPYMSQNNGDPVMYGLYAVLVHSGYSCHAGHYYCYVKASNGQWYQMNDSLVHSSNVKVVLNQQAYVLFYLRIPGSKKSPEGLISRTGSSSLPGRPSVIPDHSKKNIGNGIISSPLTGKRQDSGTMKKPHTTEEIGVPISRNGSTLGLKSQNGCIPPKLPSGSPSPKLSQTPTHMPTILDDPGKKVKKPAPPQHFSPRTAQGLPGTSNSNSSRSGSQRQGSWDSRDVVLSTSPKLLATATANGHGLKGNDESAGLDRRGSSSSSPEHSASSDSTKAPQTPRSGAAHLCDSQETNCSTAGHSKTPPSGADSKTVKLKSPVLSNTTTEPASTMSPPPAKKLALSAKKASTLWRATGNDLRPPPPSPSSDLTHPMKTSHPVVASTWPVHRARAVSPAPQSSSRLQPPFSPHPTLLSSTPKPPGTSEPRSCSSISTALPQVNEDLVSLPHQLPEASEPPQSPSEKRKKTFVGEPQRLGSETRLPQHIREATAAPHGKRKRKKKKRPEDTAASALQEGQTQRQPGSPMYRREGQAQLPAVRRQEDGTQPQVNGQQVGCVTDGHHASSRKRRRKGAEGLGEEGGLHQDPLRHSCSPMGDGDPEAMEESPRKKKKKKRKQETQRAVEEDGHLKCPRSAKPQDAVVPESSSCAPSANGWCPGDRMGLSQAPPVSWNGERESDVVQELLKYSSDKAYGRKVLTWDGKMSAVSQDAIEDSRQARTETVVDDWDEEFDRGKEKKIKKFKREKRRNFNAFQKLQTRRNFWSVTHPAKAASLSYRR
How it was run: as §1

[3] = biological target: T2, USP38 (UniProt Q8NB14)
T2 sequence (whole entry): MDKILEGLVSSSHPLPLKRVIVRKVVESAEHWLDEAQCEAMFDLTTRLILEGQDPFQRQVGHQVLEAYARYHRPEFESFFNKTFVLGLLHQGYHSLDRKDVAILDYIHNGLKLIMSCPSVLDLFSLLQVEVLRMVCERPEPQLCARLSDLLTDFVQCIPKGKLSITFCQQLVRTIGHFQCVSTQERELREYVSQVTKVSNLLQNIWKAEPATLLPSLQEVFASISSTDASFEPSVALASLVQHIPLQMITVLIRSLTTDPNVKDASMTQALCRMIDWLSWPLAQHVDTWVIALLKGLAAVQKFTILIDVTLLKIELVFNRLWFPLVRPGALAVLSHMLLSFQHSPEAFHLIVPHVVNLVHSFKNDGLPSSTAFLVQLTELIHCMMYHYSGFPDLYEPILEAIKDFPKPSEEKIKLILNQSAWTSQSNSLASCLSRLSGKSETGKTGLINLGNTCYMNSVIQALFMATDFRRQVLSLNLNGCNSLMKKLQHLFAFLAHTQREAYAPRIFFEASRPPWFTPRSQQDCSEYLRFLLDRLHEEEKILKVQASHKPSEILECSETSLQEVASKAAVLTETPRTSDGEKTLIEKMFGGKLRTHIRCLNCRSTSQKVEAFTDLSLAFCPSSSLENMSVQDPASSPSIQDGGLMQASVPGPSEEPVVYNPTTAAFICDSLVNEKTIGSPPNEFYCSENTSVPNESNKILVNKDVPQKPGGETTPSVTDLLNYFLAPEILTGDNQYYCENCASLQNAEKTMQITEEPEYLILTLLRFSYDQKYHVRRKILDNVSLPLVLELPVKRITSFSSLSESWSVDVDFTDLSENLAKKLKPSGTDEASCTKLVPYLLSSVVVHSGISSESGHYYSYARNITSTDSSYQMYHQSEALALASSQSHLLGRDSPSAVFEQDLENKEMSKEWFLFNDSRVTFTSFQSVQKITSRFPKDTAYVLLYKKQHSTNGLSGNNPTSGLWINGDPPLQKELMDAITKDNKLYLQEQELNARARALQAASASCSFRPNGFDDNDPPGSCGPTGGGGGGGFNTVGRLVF
How it was run: as §1

[4] = biological target: T3, USP39 (UniProt Q53GS9)
T3 sequence (whole entry): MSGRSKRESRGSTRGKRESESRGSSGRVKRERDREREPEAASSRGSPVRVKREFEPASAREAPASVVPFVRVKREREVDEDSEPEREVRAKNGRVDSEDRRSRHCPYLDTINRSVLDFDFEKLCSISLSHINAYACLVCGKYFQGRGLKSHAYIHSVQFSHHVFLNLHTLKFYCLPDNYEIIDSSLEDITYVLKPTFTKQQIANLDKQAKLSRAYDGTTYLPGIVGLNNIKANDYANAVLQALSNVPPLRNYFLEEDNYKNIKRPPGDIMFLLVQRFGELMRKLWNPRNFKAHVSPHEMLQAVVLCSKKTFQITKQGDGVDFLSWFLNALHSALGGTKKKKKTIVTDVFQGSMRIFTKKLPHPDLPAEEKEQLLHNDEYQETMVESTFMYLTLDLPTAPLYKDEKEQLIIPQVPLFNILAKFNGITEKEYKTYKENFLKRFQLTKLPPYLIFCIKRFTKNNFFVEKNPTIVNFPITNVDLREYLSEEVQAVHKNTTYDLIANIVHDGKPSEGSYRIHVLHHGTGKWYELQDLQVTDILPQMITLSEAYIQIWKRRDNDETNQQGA
How it was run: as §1

[5] = biological target: T4, USP4 (UniProt Q13107)
T4 sequence (whole entry): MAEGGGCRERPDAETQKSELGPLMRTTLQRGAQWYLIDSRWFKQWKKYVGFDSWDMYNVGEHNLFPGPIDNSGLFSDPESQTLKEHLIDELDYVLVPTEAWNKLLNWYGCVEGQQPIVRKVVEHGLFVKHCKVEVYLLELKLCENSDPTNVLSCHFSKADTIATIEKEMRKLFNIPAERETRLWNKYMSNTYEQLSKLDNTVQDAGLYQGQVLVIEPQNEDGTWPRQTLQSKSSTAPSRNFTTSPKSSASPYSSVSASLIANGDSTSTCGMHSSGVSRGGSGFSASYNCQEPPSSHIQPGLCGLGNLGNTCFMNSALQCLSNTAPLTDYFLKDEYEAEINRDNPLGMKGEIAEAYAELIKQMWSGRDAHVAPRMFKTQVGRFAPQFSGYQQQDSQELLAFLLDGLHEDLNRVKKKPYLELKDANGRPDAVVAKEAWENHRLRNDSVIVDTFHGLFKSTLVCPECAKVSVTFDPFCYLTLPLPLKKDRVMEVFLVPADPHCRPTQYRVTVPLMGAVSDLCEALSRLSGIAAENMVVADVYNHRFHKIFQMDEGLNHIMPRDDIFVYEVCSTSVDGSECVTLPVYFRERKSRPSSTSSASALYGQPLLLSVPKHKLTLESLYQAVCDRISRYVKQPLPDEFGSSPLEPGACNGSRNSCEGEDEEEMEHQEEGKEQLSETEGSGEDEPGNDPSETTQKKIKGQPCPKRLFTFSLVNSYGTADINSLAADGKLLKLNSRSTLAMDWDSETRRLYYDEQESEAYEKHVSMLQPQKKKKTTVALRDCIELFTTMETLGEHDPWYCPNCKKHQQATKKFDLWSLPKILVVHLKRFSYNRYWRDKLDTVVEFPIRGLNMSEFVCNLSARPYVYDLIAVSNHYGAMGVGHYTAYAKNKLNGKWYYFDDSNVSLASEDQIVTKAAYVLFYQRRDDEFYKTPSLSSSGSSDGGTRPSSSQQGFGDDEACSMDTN
How it was run: as §1

Measured: log2 ratio of Biotin-Ahx-Ub-VS probe labelling

Chain of USP34 (Q70CQ2 whole entry, the tested form may be a part): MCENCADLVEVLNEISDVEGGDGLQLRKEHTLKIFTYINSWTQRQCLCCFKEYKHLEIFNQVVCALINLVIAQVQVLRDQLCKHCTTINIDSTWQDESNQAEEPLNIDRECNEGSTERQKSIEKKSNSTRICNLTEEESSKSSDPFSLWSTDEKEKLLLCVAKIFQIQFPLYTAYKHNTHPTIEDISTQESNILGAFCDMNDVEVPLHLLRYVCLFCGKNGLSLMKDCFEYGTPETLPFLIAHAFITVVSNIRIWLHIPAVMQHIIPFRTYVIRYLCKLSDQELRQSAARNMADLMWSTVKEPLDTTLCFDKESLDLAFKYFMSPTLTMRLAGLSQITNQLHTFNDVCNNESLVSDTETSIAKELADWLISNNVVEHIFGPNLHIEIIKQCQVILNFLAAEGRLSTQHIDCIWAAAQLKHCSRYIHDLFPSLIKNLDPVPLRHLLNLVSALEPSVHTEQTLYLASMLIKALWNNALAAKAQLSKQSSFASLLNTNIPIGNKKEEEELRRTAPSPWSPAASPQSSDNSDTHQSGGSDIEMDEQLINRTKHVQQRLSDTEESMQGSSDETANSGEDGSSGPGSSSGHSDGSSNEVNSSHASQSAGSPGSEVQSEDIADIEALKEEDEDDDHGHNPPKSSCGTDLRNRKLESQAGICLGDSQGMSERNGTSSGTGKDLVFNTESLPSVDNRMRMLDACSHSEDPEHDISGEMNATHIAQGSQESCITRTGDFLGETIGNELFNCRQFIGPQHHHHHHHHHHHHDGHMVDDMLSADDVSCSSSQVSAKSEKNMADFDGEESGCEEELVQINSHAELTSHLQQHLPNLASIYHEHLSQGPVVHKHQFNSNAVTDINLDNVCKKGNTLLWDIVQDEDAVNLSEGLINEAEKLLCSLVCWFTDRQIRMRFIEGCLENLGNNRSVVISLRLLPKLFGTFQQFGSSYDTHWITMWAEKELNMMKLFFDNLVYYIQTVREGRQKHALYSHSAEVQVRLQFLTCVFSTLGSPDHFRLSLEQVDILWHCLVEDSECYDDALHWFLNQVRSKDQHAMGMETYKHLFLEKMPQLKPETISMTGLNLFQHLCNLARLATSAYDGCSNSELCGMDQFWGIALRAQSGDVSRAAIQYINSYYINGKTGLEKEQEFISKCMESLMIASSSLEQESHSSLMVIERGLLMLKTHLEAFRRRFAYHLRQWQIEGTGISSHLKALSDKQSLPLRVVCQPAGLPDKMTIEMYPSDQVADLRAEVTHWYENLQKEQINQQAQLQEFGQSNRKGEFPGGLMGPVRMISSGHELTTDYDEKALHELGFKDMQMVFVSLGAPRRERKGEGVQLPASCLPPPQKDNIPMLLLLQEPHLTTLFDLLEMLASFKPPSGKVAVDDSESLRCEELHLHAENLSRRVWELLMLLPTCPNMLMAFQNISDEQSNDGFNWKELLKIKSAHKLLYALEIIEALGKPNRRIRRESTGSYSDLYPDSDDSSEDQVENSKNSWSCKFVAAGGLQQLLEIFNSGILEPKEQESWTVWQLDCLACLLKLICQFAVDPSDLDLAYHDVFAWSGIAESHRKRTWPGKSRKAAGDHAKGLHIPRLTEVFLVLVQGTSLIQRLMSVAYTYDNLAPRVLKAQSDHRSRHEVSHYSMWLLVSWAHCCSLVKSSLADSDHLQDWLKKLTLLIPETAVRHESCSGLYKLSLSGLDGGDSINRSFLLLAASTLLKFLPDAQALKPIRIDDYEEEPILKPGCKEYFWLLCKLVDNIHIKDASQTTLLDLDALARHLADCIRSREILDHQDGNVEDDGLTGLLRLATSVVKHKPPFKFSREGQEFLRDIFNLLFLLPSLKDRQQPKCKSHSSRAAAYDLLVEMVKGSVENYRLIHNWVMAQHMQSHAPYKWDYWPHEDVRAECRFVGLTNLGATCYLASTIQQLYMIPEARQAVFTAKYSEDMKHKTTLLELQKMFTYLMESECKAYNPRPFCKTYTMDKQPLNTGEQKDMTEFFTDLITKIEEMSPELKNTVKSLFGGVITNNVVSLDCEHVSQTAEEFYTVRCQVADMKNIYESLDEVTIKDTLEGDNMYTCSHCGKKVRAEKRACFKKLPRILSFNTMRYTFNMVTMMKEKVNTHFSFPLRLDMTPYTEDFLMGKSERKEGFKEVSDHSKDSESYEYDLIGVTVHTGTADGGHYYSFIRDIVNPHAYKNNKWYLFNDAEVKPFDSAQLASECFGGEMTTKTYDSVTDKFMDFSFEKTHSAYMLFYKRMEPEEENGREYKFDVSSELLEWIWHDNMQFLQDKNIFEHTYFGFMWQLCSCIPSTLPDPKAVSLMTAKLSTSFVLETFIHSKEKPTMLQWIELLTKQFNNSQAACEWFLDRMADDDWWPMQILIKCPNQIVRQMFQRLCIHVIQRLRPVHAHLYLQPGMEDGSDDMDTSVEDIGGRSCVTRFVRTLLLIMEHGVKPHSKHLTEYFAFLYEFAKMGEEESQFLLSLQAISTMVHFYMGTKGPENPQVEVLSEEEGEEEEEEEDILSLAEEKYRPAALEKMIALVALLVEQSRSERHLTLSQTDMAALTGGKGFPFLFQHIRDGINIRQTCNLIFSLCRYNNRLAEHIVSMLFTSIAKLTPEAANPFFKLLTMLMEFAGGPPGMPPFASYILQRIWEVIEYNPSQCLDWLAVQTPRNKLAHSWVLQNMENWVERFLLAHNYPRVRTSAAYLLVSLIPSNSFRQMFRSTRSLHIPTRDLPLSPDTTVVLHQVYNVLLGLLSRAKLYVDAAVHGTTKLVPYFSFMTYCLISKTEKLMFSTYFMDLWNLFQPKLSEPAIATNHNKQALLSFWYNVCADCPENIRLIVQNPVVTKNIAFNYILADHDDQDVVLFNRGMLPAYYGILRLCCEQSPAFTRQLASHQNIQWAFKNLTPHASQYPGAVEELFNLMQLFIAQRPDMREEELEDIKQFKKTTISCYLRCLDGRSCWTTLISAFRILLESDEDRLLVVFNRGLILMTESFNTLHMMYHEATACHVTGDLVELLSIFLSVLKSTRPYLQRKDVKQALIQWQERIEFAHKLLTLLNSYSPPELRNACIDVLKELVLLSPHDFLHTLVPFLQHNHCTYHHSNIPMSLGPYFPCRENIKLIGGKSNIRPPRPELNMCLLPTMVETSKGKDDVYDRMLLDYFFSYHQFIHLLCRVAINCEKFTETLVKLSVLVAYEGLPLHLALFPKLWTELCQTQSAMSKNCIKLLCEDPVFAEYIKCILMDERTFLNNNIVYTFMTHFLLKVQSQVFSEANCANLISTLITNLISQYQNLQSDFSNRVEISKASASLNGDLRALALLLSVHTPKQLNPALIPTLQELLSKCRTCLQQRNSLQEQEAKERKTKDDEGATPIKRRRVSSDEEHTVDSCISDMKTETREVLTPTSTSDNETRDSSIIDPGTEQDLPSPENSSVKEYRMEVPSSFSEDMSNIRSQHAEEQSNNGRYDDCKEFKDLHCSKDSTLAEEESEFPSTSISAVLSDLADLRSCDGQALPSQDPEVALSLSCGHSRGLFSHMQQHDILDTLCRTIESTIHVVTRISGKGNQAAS

NC(=O)C1CCCN(C(=O)CCl)C1 (stereo not given)
inactive: [1] -0.00128 | [2] 0.0237 | [3] -0.242 | [4] -0.334 | [5] -0.0203
